Laboratory results reported in PubChem BioAssay (EPA / NIEHS).
Some structures have more than one record in an assay (separate samples or runs), and their calls can disagree. Active and inactive are the calls of the source. Rule for the calls: active = hit-call score of the fitted dose curve at least 0.9, where 1 is the maximum; inactive = score below 0.9.

Columns and labels:
[1] = target: Transcription factor E2F1 (Homo sapiens) (UniProt Q01094); assay: ATG_E2F_CIS: Attagene CIS-FACTORIAL HepG2 Assay for human E2F Transcription Factor 1 (AID 2282935); details: HepG2 Attagene cis-reporter, E2F reporter RNA transcripts; actives raise or lower the signal
Sequence of Transcription factor E2F1 (Homo sapiens) (Q01094 whole entry, looked up): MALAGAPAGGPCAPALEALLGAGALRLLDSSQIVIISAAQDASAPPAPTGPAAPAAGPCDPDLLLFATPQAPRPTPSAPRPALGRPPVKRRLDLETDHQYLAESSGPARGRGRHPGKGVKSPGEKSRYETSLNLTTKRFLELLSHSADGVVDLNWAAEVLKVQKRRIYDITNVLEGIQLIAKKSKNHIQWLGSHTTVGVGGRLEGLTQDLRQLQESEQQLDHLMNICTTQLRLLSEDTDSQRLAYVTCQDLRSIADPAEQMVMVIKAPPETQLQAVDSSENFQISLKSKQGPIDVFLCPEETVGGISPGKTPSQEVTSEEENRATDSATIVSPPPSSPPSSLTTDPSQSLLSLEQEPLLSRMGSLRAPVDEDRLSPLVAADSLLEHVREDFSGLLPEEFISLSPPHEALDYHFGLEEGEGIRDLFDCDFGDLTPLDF
Summary of the method: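 Transient MRTU transfection of HepG2; 24 h compound exposure; RNA → oligo(dT) RT → PCR → FAM label → HpaI cut → CE fluorescence. Gain/loss of signal fit against DMSO.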

[2] = ATG_E_Box_CIS: Attagene CIS-FACTORIAL HepG2 Assay for human Enhancer Box (E-box) (AID 2282936); details: HepG2 E-box cis-reporter transcription, actives raise or lower the signal
Summary of the method: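 Transiently transfected HepG2, endogenous TF-driven reporters, 24 h dosing. Readout: RT-PCR plus capillary electrophoresis of fluorescent reporter fragments. Gain or loss of signal fitted bidirectionally against DMSO baseline.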

[3] = ATG_M_61_CIS: Attagene CIS-FACTORIAL HepG2 Assay for M61 Transcription Factor (Internal Marker) (AID 2282937); details: HepG2 Attagene CIS-FACTORIAL M61 internal marker reporter; actives raise or lower the signal
Summary of the method: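 Multiplexed reporter mRNA assay, HepG2 human hepatoma cells, 24 h treatment. Signal: FAM-labelled, HpaI-digested RT-PCR fragments by CE. Fit: bidirectional, baseline DMSO.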

[4] = ATG_EGR_CIS: Attagene CIS-FACTORIAL HepG2 Assay for human Early Growth Response 1 (EGR1) (AID 2282938); details: HepG2 Attagene CIS-FACTORIAL EGR reporter mRNA; actives raise or lower the signal
Summary of the method: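 Multiplexed cis-reporter system in human hepatoma HepG2 cells, transiently transfected. Cells are dosed for 24 h; reporter transcripts are amplified, fluorescently tagged and sized by capillary electrophoresis, with DMSO as negative control.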

[5] = ATG_M_19_CIS: Attagene CIS-FACTORIAL HepG2 Assay for M19 Transcription Factor (Internal Marker) (AID 2282939); details: HepG2 Attagene CIS-FACTORIAL M19 internal marker reporter; actives raise or lower the signal
Summary of the method: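 Chemical-treated HepG2 (24 h) with MRTU constructs; reporter transcripts detected by fluorescent RT-PCR fragment analysis on capillary electrophoresis. Internal background marker, DMSO as baseline.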

[6] = ATG_ERE_CIS: Attagene CIS-FACTORIAL HepG2 Assay for Estrogen Response Element (ERE) (AID 2282940); details: HepG2 ERE cis-reporter, Attagene RNA transcript; actives raise or lower the signal
Summary of the method: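 Human liver cells (HepG2) bearing transiently transfected, promoter-regulated reporter units were exposed 24 h. Reporter mRNA induction was detected by capillary electrophoresis of labelled RT-PCR products and fitted bidirectionally to DMSO.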

[7] = ATG_Ets_CIS: Attagene CIS-FACTORIAL HepG2 Assay for human Erythroblast Transformation Specific (ETS) (AID 2282941); details: HepG2 ETS cis-reporter transcription, actives raise or lower the signal
Summary of the method: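 RT-PCR/capillary electrophoresis fluorescence read-out of reporter mRNA; HepG2 transient multi-reporter transfection; 24 h compound exposure; gain or loss of signal fitted bidirectionally relative to DMSO.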

[8] = target: Hepatocyte nuclear factor 3-beta (Homo sapiens) (UniProt Q9Y261); assay: ATG_FoxA2_CIS: Attagene CIS-FACTORIAL HepG2 Assay for human Forkhead box A2 (FOXA2) (AID 2282942); details: HepG2 cis-reporter transcription factor activity, 24 h; actives raise or lower the signal
Sequence of Hepatocyte nuclear factor 3-beta (Homo sapiens) (Q9Y261 whole entry, looked up): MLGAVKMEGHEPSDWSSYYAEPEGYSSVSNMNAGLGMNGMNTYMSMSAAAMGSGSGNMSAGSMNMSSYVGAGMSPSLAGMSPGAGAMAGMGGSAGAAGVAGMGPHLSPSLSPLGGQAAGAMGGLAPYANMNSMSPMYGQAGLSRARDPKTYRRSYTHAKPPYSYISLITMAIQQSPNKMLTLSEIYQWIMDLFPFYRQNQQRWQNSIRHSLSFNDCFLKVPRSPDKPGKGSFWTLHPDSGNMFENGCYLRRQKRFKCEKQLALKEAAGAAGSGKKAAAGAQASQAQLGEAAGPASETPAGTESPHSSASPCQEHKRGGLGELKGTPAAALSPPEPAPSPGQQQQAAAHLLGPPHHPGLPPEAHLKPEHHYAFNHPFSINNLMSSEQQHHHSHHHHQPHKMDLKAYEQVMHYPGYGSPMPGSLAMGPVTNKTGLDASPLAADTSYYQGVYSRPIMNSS
Summary of the method: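 Multiplexed cis-element reporter assay in transiently transfected HepG2. Twenty-four hours post-dosing, RNA was reverse-transcribed, amplified, FAM-labelled, HpaI-digested and separated by CE. Activity gain or loss relative to DMSO.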

[9] = ATG_FoxO_CIS: Attagene CIS-FACTORIAL HepG2 Assay for human Forkhead box O (FoxO) (AID 2282943); details: HepG2 Attagene cis-reporter, FoxO element, mRNA; actives raise or lower the signal
Summary of the method: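 Transfected HepG2 reporter cells exposed to test chemical for 24 h; reporter RNA measured by reverse transcription, PCR and fluorescent capillary electrophoresis; curves fitted for increases and decreases against DMSO.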

[10] = ATG_GATA_CIS: Attagene CIS-FACTORIAL HepG2 Assay for human GATA Binding Protein (AID 2282944); details: HepG2 GATA cis-element reporter, Attagene multiplex mRNA; actives raise or lower the signal
Summary of the method: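 Transfected cis-reporter HepG2 cells were treated with chemicals for 24 hours. Total RNA was then converted to cDNA, amplified with reporter-specific primers and analysed by fluorescent capillary electrophoresis, using DMSO-treated wells as baseline.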

[11] = ATG_GLI_CIS: Attagene CIS-FACTORIAL HepG2 Assay for human Zinc Finger Protein GLI1 (AID 2282945); details: HepG2, Attagene cis-factorial reporter mRNA, GLI element; actives raise or lower the signal
Summary of the method: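 Transiently transfected HepG2 cells report endogenous transcription factor activity via cis-element-driven reporter units. After 24 h compound exposure, reporter mRNA was measured by RT-PCR with capillary electrophoresis; bidirectional fitting against DMSO baseline.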

[12] = target: Bile acid receptor (Homo sapiens) (UniProt Q96RI1); assay: ATG_IR1_CIS: Attagene CIS-FACTORIAL HepG2 Assay for human Nuclear Receptor Subfamily 1 Group H Member 4 (NR1H4), IR1 submotif (AID 2282946); details: IR1 reporter transcription, actives raise or lower the signal
Sequence of Bile acid receptor (Homo sapiens) (Q96RI1 whole entry, looked up): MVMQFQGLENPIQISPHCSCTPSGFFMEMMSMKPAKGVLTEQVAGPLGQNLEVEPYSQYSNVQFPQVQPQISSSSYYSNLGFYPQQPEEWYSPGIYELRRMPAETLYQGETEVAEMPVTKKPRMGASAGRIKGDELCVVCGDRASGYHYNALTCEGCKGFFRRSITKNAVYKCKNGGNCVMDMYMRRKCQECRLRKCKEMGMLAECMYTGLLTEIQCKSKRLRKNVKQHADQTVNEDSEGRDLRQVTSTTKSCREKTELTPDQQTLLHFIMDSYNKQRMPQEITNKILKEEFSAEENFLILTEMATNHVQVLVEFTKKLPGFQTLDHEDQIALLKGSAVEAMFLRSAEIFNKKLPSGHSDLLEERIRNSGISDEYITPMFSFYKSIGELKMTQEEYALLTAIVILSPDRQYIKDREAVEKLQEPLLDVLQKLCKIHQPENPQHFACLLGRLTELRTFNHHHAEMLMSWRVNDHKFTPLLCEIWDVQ
Summary of the method: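 Fluorescence of capillary-separated, HpaI-digested RT-PCR reporter products gave IR1-element mRNA induction in HepG2 cells 24 h after dosing. Endogenous transcription factors drove the cis-regulated reporters; activity was fitted bidirectionally against DMSO.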

[13] = ATG_ISRE_CIS: Attagene CIS-FACTORIAL HepG2 Assay for human Interferon Regulatory Factor 1 (IRF1) binding to an Interferon-Stimulated Response Element (ISRE) (AID 2282948); details: HepG2 ISRE cis-reporter (Attagene), mRNA transcription readout; actives raise or lower the signal
Summary of the method: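 Read-out: fluorescent RT-PCR products resolved by capillary electrophoresis, reporting endogenous transcription factor activity via ISRE-driven reporter mRNA in transfected HepG2 cells dosed for 24 h; gain or loss fitted relative to DMSO.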

[14] = ATG_M_32_CIS: Attagene CIS-FACTORIAL HepG2 Assay for M32 Transcription Factor (Internal Marker) (AID 2282949); details: HepG2 Attagene cis-factorial M32 reporter, mRNA; actives raise or lower the signal;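 note: background control marker of the multiplexed CIS panel rather than a real target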
Summary of the method: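 Using DMSO as baseline, bidirectional curve fits were applied to reporter mRNA signals. These came from transiently transfected HepG2 cells exposed for 24 h, with RNA analysed by RT-PCR, FAM primer extension, HpaI digestion and CE.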

[15] = ATG_M_06_CIS: Attagene CIS-FACTORIAL HepG2 Assay for M06 Transcription Factor (Internal Marker) (AID 2282950); details: HepG2 Attagene CIS-FACTORIAL M06 internal marker reporter; actives raise or lower the signal
Summary of the method: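 Cells (HepG2, transiently carrying cis-driven reporter units) receive chemical for 24 h before RNA isolation. Reporter cDNA is PCR-amplified, FAM-labelled by primer extension, HpaI-digested and sized on a capillary analyser.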

[16] = target: Hypoxia-inducible factor 1-alpha (Homo sapiens) (UniProt Q16665); assay: ATG_HIF1a_CIS: Attagene CIS-FACTORIAL HepG2 Assay for human Hypoxia Inducible Factor 1 (HIF1A) (AID 2282951); details: HepG2 Attagene cis-factorial HIF1a reporter transcription; actives raise or lower the signal
Sequence of Hypoxia-inducible factor 1-alpha (Homo sapiens) (Q16665 whole entry, looked up): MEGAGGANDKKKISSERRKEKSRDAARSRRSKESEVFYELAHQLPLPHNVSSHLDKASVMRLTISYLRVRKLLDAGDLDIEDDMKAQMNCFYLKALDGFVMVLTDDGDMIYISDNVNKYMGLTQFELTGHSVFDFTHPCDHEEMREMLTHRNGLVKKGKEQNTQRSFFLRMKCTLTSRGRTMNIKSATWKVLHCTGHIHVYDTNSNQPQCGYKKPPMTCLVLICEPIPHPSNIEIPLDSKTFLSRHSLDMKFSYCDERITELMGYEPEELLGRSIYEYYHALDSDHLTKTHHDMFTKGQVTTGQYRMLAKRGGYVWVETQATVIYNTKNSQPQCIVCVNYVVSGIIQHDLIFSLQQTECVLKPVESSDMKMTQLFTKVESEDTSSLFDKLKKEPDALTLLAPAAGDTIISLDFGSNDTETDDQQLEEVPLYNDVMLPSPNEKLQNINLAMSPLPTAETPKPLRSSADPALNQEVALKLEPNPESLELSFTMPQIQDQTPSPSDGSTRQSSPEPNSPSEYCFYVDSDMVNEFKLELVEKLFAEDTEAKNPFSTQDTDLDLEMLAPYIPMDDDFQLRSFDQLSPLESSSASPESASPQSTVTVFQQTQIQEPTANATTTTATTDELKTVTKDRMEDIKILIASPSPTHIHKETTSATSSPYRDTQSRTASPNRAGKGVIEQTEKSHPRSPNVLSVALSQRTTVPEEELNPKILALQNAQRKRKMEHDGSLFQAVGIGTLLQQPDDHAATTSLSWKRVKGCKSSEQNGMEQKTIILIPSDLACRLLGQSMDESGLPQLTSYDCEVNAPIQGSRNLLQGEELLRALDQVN
Summary of the method: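 Cis-element reporter constructs were transiently transfected into HepG2 cells, which were treated for 24 h; reporter RNA was reverse-transcribed, amplified, labelled and resolved by capillary electrophoresis.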

[17] = target: Hepatocyte nuclear factor 6 (Homo sapiens) (UniProt Q9UBC0); assay: ATG_HNF6_CIS: Attagene CIS-FACTORIAL HepG2 Assay for human Hepatocyte Nuclear Factor 6 (HNF6) (AID 2282952); details: HepG2 Attagene cis-factorial HNF6 reporter transcription; actives raise or lower the signal
Sequence of Hepatocyte nuclear factor 6 (Homo sapiens) (Q9UBC0 whole entry, looked up, the tested form may be a part): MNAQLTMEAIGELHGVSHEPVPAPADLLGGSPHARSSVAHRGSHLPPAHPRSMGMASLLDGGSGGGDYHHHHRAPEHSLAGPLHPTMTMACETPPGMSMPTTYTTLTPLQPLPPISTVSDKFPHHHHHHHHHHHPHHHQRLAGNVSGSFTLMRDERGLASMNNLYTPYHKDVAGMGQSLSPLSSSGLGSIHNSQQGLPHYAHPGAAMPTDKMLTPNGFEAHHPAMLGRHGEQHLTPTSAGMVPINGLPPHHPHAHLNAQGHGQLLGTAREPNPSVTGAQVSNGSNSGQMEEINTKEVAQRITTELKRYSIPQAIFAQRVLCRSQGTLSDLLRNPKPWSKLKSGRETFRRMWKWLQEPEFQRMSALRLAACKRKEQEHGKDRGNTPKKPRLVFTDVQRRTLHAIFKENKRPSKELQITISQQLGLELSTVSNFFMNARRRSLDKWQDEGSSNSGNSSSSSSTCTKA
Summary of the method: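 First, HepG2 cells were transfected with the multiplexed cis reporter library and dosed with chemical for 24 h. Next, RNA was reverse-transcribed, PCR-amplified and fluorescently labelled. Finally, HpaI-digested fragments were read by capillary electrophoresis.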

[18] = target: Heat shock factor protein 1 (Homo sapiens) (UniProt Q00613); assay: ATG_HSE_CIS: Attagene CIS-FACTORIAL HepG2 Assay for human Heat Shock Transcription Factor 1 (HSE) (AID 2282953); details: HepG2 HSE cis-reporter, Attagene RNA transcription; actives raise or lower the signal
Sequence of Heat shock factor protein 1 (Homo sapiens) (Q00613 whole entry, looked up): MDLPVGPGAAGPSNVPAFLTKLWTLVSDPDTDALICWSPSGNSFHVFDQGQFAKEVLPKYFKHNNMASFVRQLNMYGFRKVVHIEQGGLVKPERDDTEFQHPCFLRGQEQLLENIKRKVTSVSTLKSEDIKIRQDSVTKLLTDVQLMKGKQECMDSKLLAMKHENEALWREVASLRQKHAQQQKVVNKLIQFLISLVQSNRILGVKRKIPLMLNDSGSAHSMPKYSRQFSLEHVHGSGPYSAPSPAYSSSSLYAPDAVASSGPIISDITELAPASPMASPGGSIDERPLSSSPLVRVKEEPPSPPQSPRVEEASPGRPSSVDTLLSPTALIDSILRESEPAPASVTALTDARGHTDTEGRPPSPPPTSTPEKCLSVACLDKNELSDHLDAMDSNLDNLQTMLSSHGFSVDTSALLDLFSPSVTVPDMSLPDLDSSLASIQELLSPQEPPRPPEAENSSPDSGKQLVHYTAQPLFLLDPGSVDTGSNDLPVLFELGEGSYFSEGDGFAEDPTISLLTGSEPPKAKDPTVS
Summary of the method: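 Liver-derived HepG2 cells carry transiently introduced multiple reporter units governed by cis promoters. Reporter RNA measured 24 h post-dose through reverse transcription, PCR amplification, fluorescent labelling and capillary electrophoresis, normalised to DMSO.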

[19] = ATG_MRE_CIS: Attagene CIS-FACTORIAL HepG2 Assay for human Metal Responsive Element (MRE) (AID 2282954); details: HepG2 MRE cis-reporter transcription, Attagene multiplex; actives raise or lower the signal
Summary of the method: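 RT-PCR/capillary electrophoresis readout of reporter mRNA, 24 h post-dosing, in HepG2 cells transfected with multiplexed cis-regulated reporter constructs. Gain or loss of signal fitted bidirectionally against DMSO baseline.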

[20] = ATG_GRE_CIS: Attagene CIS-FACTORIAL HepG2 Assay for human Glucocorticoid Response Elements (GRE) (AID 2282947); details: HepG2 GRE cis-reporter, Attagene multiplex mRNA; actives raise or lower the signal
Summary of the method: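 Read-out: fluorescent reporter-transcript fragments separated by capillary electrophoresis after RT-PCR. Transiently transfected HepG2 cells carrying cis-element-driven reporter units were dosed for 24 h; gain or loss of signal fitted against DMSO control.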

Measured: AC50

CC(C)OC(=O)Nc1cccc(Cl)c1
active: [4] 94.5 µM | [19] 50 µM
not listed: [20]
inactive: all other assays above

O=C(O)COc1ccc(Cl)cc1Cl
not listed: [6] | [12] | [18]
inactive: all other assays above

COC(=O)c1ccccc1S(=O)(=O)NC(=O)Nc1nc(C)nc(OC)n1
inactive: [1] | [2] | [3] | [4] | [5] | [7] | [8] | [9] | [10] | [11] | [12] | [13] | [14] | [15] | [16] | [17] | [18] | [19]
active: [9] 75.5 µM

COP(=S)(OC)Oc1ccc(SC)c(C)c1
active: [6] 17.7 µM
not listed: [12]
inactive: all other assays above

CCS(=O)(=O)c1cccnc1S(=O)(=O)NC(=O)Nc1nc(OC)cc(OC)n1
not listed: [6]
inactive: all other assays above

O=C(O)CCCOc1ccc(Cl)cc1Cl
not listed: [6] | [12] | [20]
inactive: all other assays above

O=[N+]([O-])c1c(Cl)c(Cl)c(Cl)c(Cl)c1Cl
active: [4] 90.8 µM | [6] 12.9 µM | [16] 37.6 µM | [18] 80.8 µM | [19] 50 µM
not listed: [12]
inactive: all other assays above

CCC(C)Nc1c([N+](=O)[O-])cc(C(C)(C)C)cc1[N+](=O)[O-] (stereo unspecified)
active: [6] 5.96 µM | [19] 31.6 µM
not listed: [12] | [18]
inactive: all other assays above

[2H]C1([2H])[n+]2ccccc2-c2cccc[n+]2C1([2H])[2H]
active: [1] 90.7 µM | [2] 78.7 µM
not listed: [12]
inactive: all other assays above

COP(=O)(OC)OC=C(Cl)Cl
active: [4] 14.4 µM | [13] 50 µM | [19] 36.7 µM
not listed: [12] | [20]
inactive: all other assays above

C#CCN1C(=O)COc2cc(F)c(N3C(=O)C4=C(CCCC4)C3=O)cc21
not listed: [12]
inactive: all other assays above

CC1(C)C(C=C(Cl)Cl)C1C(=O)OC(C#N)c1ccc(F)c(Oc2ccccc2)c1 (stereo unspecified)
not listed: [12]
inactive: all other assays above

CNC(=O)Oc1cccc(N=CN(C)C)c1
active: [6] 91.4 µM | [9] 70.8 µM | [10] 33.6 µM | [19] 72.1 µM
not listed: [20]
inactive: all other assays above

CCOCN(C(=O)CCl)c1c(C)cccc1CC
not listed: [12]
inactive: all other assays above

C[C@H]1[C@H](c2ccc(Cl)cc2)SC(=O)N1C(=O)NC1CCCCC1
active: [1] 20.9 µM | [4] 15.4 µM | [19] 38.3 µM
not listed: [12]
inactive: all other assays above

CCOC1Oc2ccc(OS(C)(=O)=O)cc2C1(C)C (stereo unspecified)
active: [19] 50 µM
not listed: [12] | [18] | [20]
inactive: all other assays above
